VP16 counter – Gal4-VP16 reporter inhibition counter-screen; Potency, µM (series often up to 53.6 µM), for inactives: at the top dose activity, negative = inhibition, usual class: inhibitors; Drosophila S2 Gal4-VP16 UAS-luciferase, luminescence, 20 h; hit rate 3.5% among 310,000;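 further: Gal4-VP16 expression switched on by copper sulfate through the metallothionein promoter; potency means the concentration at half of the fitted maximal effect; nearly all actives have a fitted effect of over 50% in size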
PKM2 act – PKM2 (human) enzyme activation; hit rate 0.34% among 260,000; Potency, µM (series often up to 57.5 µM), for the others: at the top dose activation, usual class: activators; purified PKM2, Kinase-Glo ATP luminescence, activation; response scale: 0% is enzyme alone, no compound; further: potency means the concentration at half of the fitted maximal effect; nearly all actives have a fitted effect of over 55% in size
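ATP formation by purified human PK-M2, quantified via coupled luciferase luminescence after 1 h at room temperature with 0.1 mM ADP and 0.5 mM PEP final.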
CtBP-E1A blk – inhibitors of CtBP/E1A interaction; AlphaScreen GST-E1A/His-CtBP binding, 1536-well; stronger effect = lower value; activity change, % (test concentration not listed); hit rate 0.49% among 340,000; in the data active means activity change below about -65%; inconclusive means mostly about -30% to -63%
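Homogeneous bead-based format: GST-tagged E1A captured on glutathione donor beads, His-tagged CtBP on nickel acceptor beads; compounds precede bead addition by 2 h at 37 °C.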
Six1-Eya2 inh – inhibitors of human Six1/Eya2 interaction; Q15475+O00167; AlphaScreen GST-Six1/His-Eya2 binding, biochemical; stronger effect = lower value; activity change, % (test concentration not listed); hit rate 0.56% among 360,000; in the data active means activity change below about -65%; inconclusive means mostly about -30% to -63%
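GST-Six1 + His-Eya2 (5X stock: 250/500 nM); Tris pH 8.0, 300 mM NaCl, 0.05% BSA, 0.02% Tween 20; GSH donor/Ni acceptor beads; 1 h 37 °C dark; AlphaScreen readout.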
RORgamma inh – ROR gamma (mouse) transcription inhibition. Drosophila S2 Gal4-RORgamma UAS-luciferase reporter, 20 h. P51450. hit rate 5.4% among 310,000. Potency, µM (top dose mostly 53.6 µM), inactives show at the highest dose activity change, negative = inhibition, hits mostly inhibitors. AID 2551; further: potency means the concentration at half of the fitted maximal effect; nearly all actives have a fitted effect of over 60% in size
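Drosophila S2 cells stably expressing Gal4-DBD/mouse RORγ fusion under metallothionein promoter plus UAS-luciferase; compound 1 h, then 700 uM CuSO4 induction for 20 h at ambient temperature; inhibition read as reduced luminescence.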
Active calls of the source: *; u = inconclusive; x = no result given. An excerpt weighted towards active compounds, which were near 5.6% of everything screened. Unless noted, the call rests on the fitted dose curve; in most records, active means well fitted curve in the direction sought with a large enough effect; inconclusive means small, poorly fitted or top-dose-only effect, or another doubt; inactive means no such curve, though single readings can be large; an effect the other way counts as inactive or inconclusive. On the % scale 0 is the no-effect control and ±100 the full control effect.

SMILES | VP16 counter | PKM2 act | CtBP-E1A blk | Six1-Eya2 inh | RORgamma inh
COc1cccc(/C=N/NC(=O)CCc2ccccc2)c1 | 1% | -4% | 4 | -2 | 16%
CC(CCc1ccccc1)NC(=O)COC(=O)c1cccnc1Cl (stereo not drawn) | x | x | -3 | -14 | x
COc1ccccc1NC(=O)Cn1c(C)cc(=O)c2cccc(OC)c21 | 28µM* | 4% | u | -23 | -33%
O=C(O)c1ccc2c(c1)C(=O)N(C(Cc1ccc(O)cc1)C(=O)O)C2=O (stereo not drawn) | -7% | -1% | 7 | 6 | 3%
CCCn1c(SCC(=O)N2CCc3ccccc3C2)nc(O)cc1=O | x | x | -4 | -1 | x
Cc1ccnc(NC(=S)NC(=O)/C=C/c2ccc(Cl)cc2)c1 | 13µM* | -1% | -1 | -1 | 14µM*
O=C(Nc1nc(-c2nc3ccccc3s2)cs1)c1ccco1 | 6% | -15% | -4 | -5 | u
Cc1cnc(CNc2nc(-c3ccccc3C(F)(F)F)nc3ccccc23)cn1 | -17% | x | x | x | 22%
CCNS(=O)(=O)c1ccc(NC(=S)NCc2ccco2)cc1 | -11% | 1% | -4 | -8 | 15%
COC(=O)c1ccc2nc(-c3cccc(N)c3)cn2c1 | 7.9µM* | -11% | 24 | 24 | 6.3µM*
Cc1ccc(C(=O)NC(=S)NCc2cccnc2)cc1C | u | -2% | -14 | 6 | 13µM*
CCOc1ccc(-c2cc(CCCC(=O)Nc3cccc(OC)c3)no2)cc1 | u | 9% | -4 | 0 | 0.13µM*
COc1ccc(C2(C#N)CCC(=O)N2c2ccccc2)cc1 (stereo not drawn) | 12% | 0% | 2 | 5 | 13%
CCN(C(=O)Nc1cccc(Cl)c1)c1ccccc1 | 13% | 0% | 1 | -4 | -1%
CCC(C)NC(=O)CSc1nc2ccccc2c(=O)n1Cc1ccc(OC)cc1 (stereo not drawn) | 10µM* | -4% | 5 | 0 | 8%
Cc1ccccc1NC(=S)NC(=O)C1CCCCC1 | u | -11% | 5 | 6 | 4µM*
COc1ccc(Cn2c(=O)[nH]c3cc(OC)c(OC)cc3c2=O)cc1 | -4% | 1% | x | -1 | 0%
NNC(=O)c1cccc(COc2ccc3c(c2)CCC3)c1 | 5µM* | 3% | 24 | 8 | 3.2µM*
COc1ccccc1NC(=O)CCCn1c(=S)[nH]c2ccccc2c1=O | u | 1% | x | 13 | 10µM*
Cc1ccc(-n2c(-c3cc(C)n(C)n3)n[nH]c2=S)cc1 | -2% | 16% | 2 | 4 | 11µM*
Cc1cc([N+](=O)[O-])nn1Cc1ccc(C(=O)N/N=C/c2ccc(F)cc2)cc1 | 7% | -4% | -6 | 0 | 6%
CN(C)C(=O)c1ccc(-c2cc(C(F)(F)F)n(C)n2)s1 | 2% | -30% | 16 | 6 | -3%
CC(=O)Nc1ccc(NC(=S)NC(=O)C2CCCC2)cc1 | 0% | 9% | 10 | 6 | 15%
C[C@H](CO)N1C[C@H](C)[C@@H](CN(C)C(=O)Nc2ccccc2)Oc2c(NC(=O)C3CCCCC3)cccc2C1=O | x | x | 3 | -4 | x
Cc1onc(-c2ccccc2)c1C(=O)NNC(=S)NC(=O)c1ccc(Br)cc1 | 3.5µM* | 4% | -6 | -17 | 4.5µM*
CCCCn1c(=S)[nH]c2c(oc3ccc(Cl)cc32)c1=O | u | 5% | x | x | 1.1µM*
CN(Cc1ccon1)C(=O)C1CCN(C2CCN(CCCc3ccccc3)CC2)CC1 | -6% | -5% | 4 | -2 | 15%
S=c1[nH]nc(C2CCCCC2)n1/N=C/c1ccc(Cl)cc1 | 7.9µM* | x | 0 | -6 | 0.35µM*
COc1ccc(-n2ncc3c(N4CCC(C)CC4)ncnc32)cc1 | u | -3% | -19 | 6 | 8.9µM*

Source: PubChem BioAssay (National Center for Advancing Translational Sciences (NCATS))
